# According to the supplement of paper PMC8728848:
# The sample as a whole holds a higher share of the strongest signals than the screen did.
# B1: LF82 (Escherichia coli) (protein)
# chain: ADWGPCRTASGDPFIFVTSFTKNIQNPTDNVTGQTYPDFYQWALGDKYSGVCECPSPNPTEARPTLYKTESTLAAGHNSTYFKITNNLEVSTRVYIANVGNVQVPFINKSNSQPGRECDQPTFGWTTGSKGQLSLYIAKPFVGEQNIPQTIIVSVFGTKKENVYSSVPISQVLLSGKVTVTQGCELAAGTSLDIDFGEYQAHDFKGRTGQPPQNVQKIQKELTFNCTNISDGVHIYLSLEGTPNAAYPSAISLGNADVGAVIEDGKGNILKPNDSNSLLEMNPGSLYEYVKRKVTTTITAYPVSTTGKLPAAGDYSGVATMHVELDGGGGGGGGGGATTDLGAKGTLKFSLKISQGHHHHHH
# Legend:
# Experiment in all cases: glycan array binding signal (z-score within array); higher = stronger binding
# Conditions in all cases: glycan notation: IUPAC condensed, linker removed
# [1] = target: Fuc(a1-2)Gal(b1-3)GalNAc(b1-4)[Neu5Ac(a2-3)]Gal(b1-4)Glc
# In short: (§1)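 Glycan array binding is given as a within-array Z-score, which can be read as non-binding when negative. The arrays, 3228 of them, came from the Consortium for Functional Glycomics database and were retained only where the protein sequence was available. Z-scores were averaged across arrays of the same protein sequence at different concentrations or buffers and across linkers.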
# [2] = target: Fuc(a1-2)Gal(b1-3)GlcNAc6S
# In short: as §1
# [3] = target: Fuc(a1-2)[Gal(a1-3)]Gal(b1-3)GlcNAc
# In short: as §1
# [4] = target: Fuc(a1-2)[Gal(a1-3)]Gal(b1-3)GlcNAc(b1-2)Man(a1-3)[Fuc(a1-2)[Gal(a1-3)]Gal(b1-3)GlcNAc(b1-2)Man(a1-6)]Man(b1-4)GlcNAc(b1-4)[Fuc(a1-6)]GlcNAc
# In short: as §1
# [5] = target: Fuc(a1-2)[GalNAc(a1-3)]Gal(b1-3)GlcNAc(b1-6)GalNAc
# In short: as §1
# [6] = target: Fuc(a1-2)[GalNAc(a1-3)]Gal(b1-4)Glc
# In short: as §1
# [7] = target: Fuc(a1-3)[Gal(b1-4)]GlcNAc(b1-6)[Gal(b1-3)GlcNAc(b1-3)]Gal(b1-4)Glc
# In short: as §1
# [8] = target: Fuc(a1-3)[Gal3S(b1-4)]Glc
# In short: as §1
# Fuc(a1-4)GlcNAc = target: Fuc(a1-4)GlcNAc
# In short: as §1
# Gal(a1-3)Gal(b1-3)GlcNAc = target: Gal(a1-3)Gal(b1-3)GlcNAc
# In short: as §1
# [9] = target: Gal(a1-3)Gal(b1-3)[Fuc(a1-4)]GlcNAc(b1-2)Man(a1-3)[Gal(a1-3)Gal(b1-3)[Fuc(a1-4)]GlcNAc(b1-2)Man(a1-6)]Man(b1-4)GlcNAc(b1-4)GlcNAc
# In short: as §1
# [10] = target: Gal(a1-3)Gal(b1-4)[Fuc(a1-3)]GlcNAc
# In short: as §1
# [11] = target: Gal(a1-3)Gal(b1-4)[Fuc(a1-3)]GlcNAc(b1-2)Man(a1-3)[Gal(a1-3)Gal(b1-4)[Fuc(a1-3)]GlcNAc(b1-2)Man(a1-6)]Man(b1-4)GlcNAc(b1-4)GlcNAc
# In short: as §1
# [12] = target: Gal(b1-3)[Fuc(a1-4)]GlcNAc(b1-2)Man(a1-3)[Gal(b1-3)[Fuc(a1-4)]GlcNAc(b1-2)Man(a1-6)]Man(b1-4)GlcNAc(b1-4)[Fuc(a1-6)]GlcNAc
# In short: as §1
# [13] = target: Gal(b1-4)GlcNAc(b1-2)Man(a1-6)Man(b1-4)GlcNAc(b1-4)GlcNAc
# In short: as §1
# [14] = target: Gal(b1-4)GlcNAc(b1-3)Gal(b1-4)GlcNAc
# In short: as §1
# [15] = target: Gal(b1-4)GlcNAc(b1-3)Gal(b1-4)GlcNAc(b1-2)[Gal(b1-4)GlcNAc(b1-3)Gal(b1-4)GlcNAc(b1-6)]Man(a1-6)[Gal(b1-4)GlcNAc(b1-3)Gal(b1-4)GlcNAc(b1-2)Man(a1-3)]Man(b1-4)GlcNAc(b1-4)[Fuc(a1-6)]GlcNAc
# In short: as §1
# [16] = target: Gal(b1-4)GlcNAc(b1-3)Gal(b1-4)GlcNAc(b1-3)Gal(b1-4)GlcNAc(b1-3)Gal(b1-4)GlcNAc(b1-3)Gal(b1-4)GlcNAc(b1-2)[Gal(b1-4)GlcNAc(b1-3)Gal(b1-4)GlcNAc(b1-3)Gal(b1-4)GlcNAc(b1-3)Gal(b1-4)GlcNAc(b1-3)Gal(b1-4)GlcNAc(b1-6)]Man(a1-6)[Gal(b1-4)GlcNAc(b1-3)Gal(b1-4)GlcNAc(b1-3)Gal(b1-4)GlcNAc(b1-3)Gal(b1-4)GlcNAc(b1-3)Gal(b1-4)GlcNAc(b1-2)Man(a1-3)]Man(b1-4)GlcNAc(b1-4)[Fuc(a1-6)]GlcNAc
# In short: as §1
# [17] = target: Gal(b1-4)GlcNAc(b1-6)Gal(b1-4)GlcNAc
# In short: as §1
# [18] = target: Gal3S(b1-4)[Fuc(a1-3)]Glc6S
# In short: as §1
# GalNAc(a1-3)Gal = target: GalNAc(a1-3)Gal
# In short: as §1
# [19] = target: GalNAc(a1-3)GalNAc(b1-3)Gal(a1-4)Gal(b1-4)GlcNAc
# In short: as §1
# [20] = target: GalNAc(b1-4)GlcNAc(b1-2)Man
# In short: as §1
# [21] = target: GalNAc(b1-4)GlcNAc(b1-2)Man(a1-3)[GalNAc(b1-4)GlcNAc(b1-2)Man(a1-6)]Man(b1-4)GlcNAc(b1-4)GlcNAc
# In short: as §1
# [22] = target: Glc(a1-4)Glc(a1-4)Glc(a1-4)Glc
# In short: as §1
# [23] = target: GlcNAc(a1-4)Gal(b1-4)GlcNAc
# In short: as §1
# [24] = target: GlcNAc(a1-4)Gal(b1-4)GlcNAc(b1-3)Gal(b1-4)[Fuc(a1-3)]GlcNAc(b1-3)Gal(b1-4)[Fuc(a1-3)]GlcNAc
# In short: as §1
# [25] = target: GlcNAc(b1-2)Man(a1-3)[GlcNAc(b1-2)Man(a1-6)]Man(b1-4)GlcNAc(b1-4)GlcNAc
# In short: as §1
binder,measurement,setting,value
B1,glycan array binding signal (z-score),[1],3.03
same,glycan array binding signal (z-score),[2],2.87
same,glycan array binding signal (z-score),[3],-0.338
same,glycan array binding signal (z-score),[4],3.84
same,glycan array binding signal (z-score),[5],1.19
same,glycan array binding signal (z-score),[6],-0.933
same,glycan array binding signal (z-score),[7],-1.03
same,glycan array binding signal (z-score),[8],0.085
same,glycan array binding signal (z-score),Fuc(a1-4)GlcNAc,-0.348
same,glycan array binding signal (z-score),Gal(a1-3)Gal(b1-3)GlcNAc,-0.354
same,glycan array binding signal (z-score),[9],0.456
same,glycan array binding signal (z-score),[10],-1.48
same,glycan array binding signal (z-score),[11],1.79
same,glycan array binding signal (z-score),[12],0.378
same,glycan array binding signal (z-score),[13],4.95
same,glycan array binding signal (z-score),[14],-1.12
same,glycan array binding signal (z-score),[15],2.68
same,glycan array binding signal (z-score),[16],3.2
same,glycan array binding signal (z-score),[17],-0.202
same,glycan array binding signal (z-score),[18],-0.55
same,glycan array binding signal (z-score),GalNAc(a1-3)Gal,-0.316
same,glycan array binding signal (z-score),[19],-0.744
same,glycan array binding signal (z-score),[20],0.518
same,glycan array binding signal (z-score),[21],-0.272
same,glycan array binding signal (z-score),[22],1.21
same,glycan array binding signal (z-score),[23],2.49
same,glycan array binding signal (z-score),[24],3.63
same,glycan array binding signal (z-score),[25],-0.657
